Reference: PubChem BioAssay AID435019 (Southern Research Specialized Biocontainment Screening …, 2010)
Screen size: about 2,300 compounds; about 1,200 (52%) were called active. The rule behind the calls is not given here. So high a share suggests a set chosen from earlier hits. The list shows a part of the results. Results with a measured potency or affinity are listed apart.

Assay: mammalian cell cytotoxicity, dose response, cytotoxicity control for M. tuberculosis inhibitor project (AID 435019);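 note: lower values mean fewer viable cells so more cytotoxicity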
Conditions: cytotoxicity counter-screen; series mostly up to 40 µM

Row | Structure (SMILES) | outcome
1 | COC(=O)[C@@H](NC(=O)c1cc(COc2cncc(Cl)c2)on1)c1ccccc1 | inactive
2 | O=C(N/N=C\c1ccc[nH]1)c1cncc(Br)c1 | inactive
3 | O=C(O)C1CC=CCC1C(=O)NNc1ccccc1 (centres undefined) | inactive
4 | O=c1oc2ccccc2c(Nc2ccccc2O)c1[N+](=O)[O-] | inactive
5 | COc1ccc(NC(=O)C2C3C=CC(O3)C2C(=O)NCc2cccnc2)cc1 (centres undefined) | inactive
6 | CCCC(O)(CCC)C(=O)NNc1ccc(C)cc1 | inactive
7 | CCc1nnc(NC(=O)CN2CCN(c3nc(-c4ccccc4)cs3)CC2)s1 | inactive
8 | c1ccc2nc(-c3ccc(-n4ccnc4)cc3)ccc2c1 | inactive
9 | CCOC(=O)c1c(-c2ccc(OC)cc2)csc1NC(=O)CNCc1ccco1 | inactive
10 | CCCCOc1ccc(C(=O)Oc2ccc(C)nc2)cc1 | inactive
11 | O=c1[nH][nH]cc1C=Nc1ccc(Oc2ccccc2)cc1 | inactive
12 | CN(c1ccccc1)S(=O)(=O)c1cccc(C(=O)NCc2ccccc2CN2CCCC2)c1 | inactive
13 | CN1C(=O)N(C)c2ccc(C=O)c3cccc1c23 | inactive
14 | COc1cc2[nH]c(Cl)c([N+](=O)[O-])c2cc1OC | inactive
15 | Cc1ccc(C)c(NC(CC(=O)c2ccccc2)C(=O)OCC(=O)c2cccs2)c1 (centres undefined) | inactive
16 | CCOc1ccc(NCc2cccn2-c2nnc(N3CCC(C(=O)NCCCN4C(C)CCCC4C)CC3)s2)cc1 (centres undefined) | inactive
17 | O=C(CSc1nnc(-c2cccs2)o1)NCC1CN(Cc2ccccc2)CCO1 (centres undefined) | inactive
18 | Nc1cc(=O)[nH]c(SCc2csc(-c3ccccc3)n2)n1 | inactive
19 | CCCOc1cccc(C(=O)NC(=S)Nc2ccc(N3CCN(C)CC3)cc2)c1 | inactive
20 | CCOC(=O)c1cc(-c2ccc(N3CCOCC3)cc2)nn1-c1ccccc1 | inactive

Row | Structure (SMILES) | outcome
21 | CCOC(=O)CNC(=O)C(Cc1ccccc1)NC(=O)OCc1ccccc1 (centres undefined) | inactive
22 | CCCCCc1ccc(-c2cn(Cc3cccc(OC)c3)nn2)cc1 | inactive
23 | COc1ccc(-c2cc(C3CCN(C(=O)OC(C)(C)C)CC3)[nH]n2)cc1 | inactive
24 | COc1ccc(C(=O)OCCNC(=O)c2c(Cl)nc3ccccn23)cc1 | inactive
25 | CCOC(=O)c1sc2nc3n(c(=O)c2c1C)CCC(C)CC3 (centres undefined) | inactive
26 | COc1ccccc1NC(=O)C(C)OC(=O)/C=C/c1ccc2ccccc2n1 (centres undefined) | inactive
27 | CC(OC(=O)c1cc(Cl)ccc1[N+](=O)[O-])C(=O)NC(C)c1ccc(F)cc1 (centres undefined) | inactive
28 | Cn1c(=O)c2cc(NCc3ccccc3)nnc2n(C)c1=O | inactive
29 | Cn1c(=O)n(Cc2ccccc2)c(=O)c2c1nc1n2CCCN1C1CCCCC1 | inactive
30 | Cc1nn(-c2ccccn2)c2c1-c1nc(N3CCOCC3)ncc1CC2 | inactive
31 | CCOC(=O)CSc1ncc(OC)c(Sc2ccc(OC)cc2)n1 | inactive
32 | Cc1ccc(-c2c[n+](CC(=O)N3c4ccccc4Sc4ccccc43)c3n2CCC3)cc1 | inactive
33 | C=CCN1CC[C@]23c4c5ccc(O)c4O[C@H]2/C(=N/NC(=O)c2ccccc2)CC[C@@]3(O)[C@H]1C5 | inactive
34 | CCOC(=O)c1sc2ncnc(NCC(c3cccs3)N(C)C)c2c1C (centres undefined) | inactive
35 | Cc1c(Cl)c([N+](=O)[O-])nn1Cc1ccc(C(=O)N/N=C\c2cccc(Br)c2)o1 | inactive
36 | Cc1cc(C(=O)N/N=C/c2ccc(-c3ccc([N+](=O)[O-])cc3Cl)o2)n[nH]1 | inactive
37 | CCn1c(SCC(=O)Nc2ccc3c(c2)oc2ccccc23)nnc1-c1ccc(N)cc1 | inactive
38 | CCSCc1nnc(SCC(=O)Nc2cccc(SC)c2)n1C | inactive
39 | Clc1cc(Cl)cc(Nc2ncn[nH]2)c1 | inactive
40 | C/C(CC(=O)Nc1ccc(C)c(Cl)c1)=N\NC(=O)Cc1cnc(N)s1 | inactive

Row | Structure (SMILES) | outcome
41 | COc1ccc(C(C)=O)cc1COC(=O)c1ccc2ccccc2n1 | inactive
42 | Cc1ccc(C)c(NNC(N)=S)c1 | inactive
43 | COc1ccc(CCNc2cc(-c3ccccc3)nc3ncnn23)cc1 | inactive
44 | O=c1c2c(nc3nc(NCc4ccc(Cl)cc4)[nH]n13)CCC2 | inactive
45 | COC(=O)CCCCC1SCC(NC(=O)c2ccccc2)C1=O (centres undefined) | inactive
46 | N#Cc1ccc(CN2CCN(CC(=O)NCCc3ccc(Cl)cc3Cl)CC2)cc1 | inactive
47 | COc1ccc(SN=C2C(C)=CC(=O)C=C2C)cc1 | inactive
48 | COC(=O)C1C(O)C(C)C(O)C(C)/C=C\C=C(/C)C(=O)Nc2c(C)c(OC(C)=O)c3c(c2O)C(=O)C(C)=C2OCOC(=C23)/C(C)=C/C(C)(O)C(O)C(C)C1O (centres undefined) | inactive
49 | C/C(=N/Nc1ccnc2cc(Cl)ccc12)c1ccc(O)cc1 | inactive
50 | CCc1ccc(/C(C)=N/Nc2cc(Cl)nc(C)n2)cc1 | inactive
51 | Cc1ccc2c(c1)nnn2C1CCN(CC(=O)N2CCN(c3ccc(F)cc3)CC2)CC1 | inactive
52 | c1ccc(CCN2CN=C(Nc3nc4ccccc4o3)NC2)cc1 | inactive
53 | C/C(O)=C\c1nc2ccccc2oc1=O | inactive
54 | CN1CCC(=NNC(=O)C(=O)Nc2ccccc2F)CC1 | inactive
55 | O=C(CCN1C(=O)/C(=C/c2ccccc2)SC1=S)Nc1ccccn1 | inactive
56 | O=C(COC(=O)C1=COCCO1)Nc1cccc(Oc2ccccc2)c1 | inactive
57 | CCOc1ccc2nc(/N=C/c3nc(-c4ccccc4)oc3O)sc2c1 | inactive
58 | Cc1ccc(-c2nnc(C)c(N3CCCC3)n2)cc1 | inactive
59 | O=C(c1cc2ccccc2o1)N1CCN(S(=O)(=O)c2ccc(Cl)s2)CC1 | inactive
